Measurements published in PubChem BioAssay (NCATS).
Records with an inconclusive call do not appear. A call without a number means that no potency is given here. Unmarked numbers belong to inactive results. Calls of active or inactive are those of the source. The call rests on the fitted dose curve; in most records, active means well fitted curve in the direction sought with a large enough effect; inconclusive means small, poorly fitted or top-dose-only effect, or another doubt; inactive means no such curve, though single readings can be large; an effect the other way counts as inactive or inconclusive.

What was measured:
[1] = qHTS to identify inhibitors of the type 1 interferon - major histocompatibility complex class I in skeletal muscle: primary screen against the NCATS Mechanism Interrogation Plate v5.0 (MIPE) Libary (AID 1347411); further: nearly all actives have a fitted effect of over 65% in size; further: potency means the concentration at half of the fitted maximal effect
Outline: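 HLA-B HiBit myoblasts, dexamethasone-free medium + 4 ng/ml IFN-b, 24 h compound, 11-pt 1:3 from 46 uM final. Readout: Nano-Glo HiBiT lytic luminescence after 10 min lysis, RT.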

[2] = biological target: Calcium and integrin-binding protein 1 (Homo sapiens) (UniProt Q99828); assay: Primary qHTS for Identification of Calcium Integrin Binding Protein 1 (CIB1) Competitor (AID 1508620);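 further: GST tagged CIB1 binding a fluorescein labelled alphaIIb integrin peptide tracer; top concentration of the series differs between compounds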
Sequence of Calcium and integrin-binding protein 1 (Homo sapiens) (Q99828 whole entry, looked up): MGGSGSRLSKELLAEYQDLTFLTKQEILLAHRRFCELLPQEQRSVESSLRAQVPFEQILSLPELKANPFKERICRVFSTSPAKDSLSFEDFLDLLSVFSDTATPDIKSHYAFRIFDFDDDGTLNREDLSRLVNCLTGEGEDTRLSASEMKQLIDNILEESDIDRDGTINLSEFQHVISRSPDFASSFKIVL
Outline: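 CIB1-GST (1 uM final) and compound incubated 15 min at room temperature before adding FITC-alphaIIb peptide tracer (100 nM final). Competition for binding read by fluorescence polarization (ex 480, em 540) after another 15 min at room temperature.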

[3] = Primary qHTS for small molecule stabilizers of the endoplasmic reticulum resident proteome: Secreted ER Calcium Modulated Protein (SERCaMP) assay (AID 1508630)
Outline: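 The SH-SY5Y reporter protocol was run at 3 concentrations up to 38.3 uM (primary) or 11 concentrations (follow-up): 16 h compound, 100 nM thapsigargin for 4 h, then extracellular luciferase luminescence.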

SMILES | Potency [1] | Potency [2] | outcome [3] | activity change, negative = inhibition [1]
OCCNC1CCCc2c1[nH]c1ccc(-c3ccccc3)cc21 (stereo not given) | 20.8 µM (active) | inactive |  | 
NC(=O)Nc1cc(-c2ccc(CN3CCOCC3)cc2)sc1C(N)=O | 7.39 µM (active) | inactive | inactive | 
Nc1nc(=O)n([C@H]2C[C@H](O)[C@@H](CO)O2)cc1F | inactive | inactive | inactive | 
C[C@@H]1C(=O)O[C@H]2CC34[C@H]5C[C@@H](C(C)(C)C)C36[C@H](OC(=O)[C@@H]6O)O[C@@]4(C(=O)O5)[C@]21O (stereo not given in full) | inactive | inactive | inactive | 
Nc1nc(N)c2nc(-c3cccc(O)c3)c(-c3cccc(O)c3)nc2n1 | inactive | inactive | inactive | 
COC(=O)C1C2CC3c4[nH]c5cc(OC)ccc5c4CCN3CC2CC(OC(=O)c2cc(OC)c(OC)c(OC)c2)C1OC (stereo not given) | inactive | inactive | inactive | 
c1ccc(CNc2nc(NCc3ccccc3)c3ccccc3n2)cc1 | 26.2 µM (active) | inactive | inactive | 
C=CC(=O)Nc1ccc2ncnc(Nc3ccc(OCc4cccc(F)c4)c(Cl)c3)c2c1 | 10.4 µM (active) | inactive | inactive | 
CCCc1nc(C(C)(C)O)c(C(=O)O)n1Cc1ccc(-c2ccccc2-c2nn[nH]n2)cc1 | inactive | inactive | inactive | 
O=C(Nc1ccc(Oc2ccnc3[nH]ccc23)c(F)c1)c1cccn(-c2ccc(F)cc2)c1=O | inactive | inactive | inactive | 
CC(C)NC[C@@H](C(=O)N1CCN(c2ncnc3c2[C@H](C)C[C@H]3O)CC1)c1ccc(Cl)cc1 | inactive | inactive | inactive | 
Cc1cncc2cccc(S(=O)(=O)N3CCCN(C(=O)CN)C[C@@H]3C)c12 | inactive | inactive | inactive | 
C[C@@H]1CC[C@@]2(OC1)OC1CC3C4CC=C5CC(O)CCC5(C)C4CCC3(C)C1[C@@H]2C (stereo not given in full) | inactive | inactive | inactive | 
C[C@H]1[C@@H](OC(=O)CCC(=O)O)O[C@@H]2O[C@@]3(C)CC[C@@H]4[C@H](C)CC[C@@H]1[C@@]24OO3 | inactive | inactive | inactive | 
CCCCCCCN(CC)CCCC(O)c1ccc(NS(C)(=O)=O)cc1 (stereo not given) | inactive | inactive | inactive | 
O=C(O)CCCCCC(=O)NN=C1CCCC1 | inactive | inactive | inactive | 
COc1cc2c(cc1OC)[C@@H]1C(=O)c3ccc4c(c3O[C@@H]1CO2)C=CC(C)(C)O4 | inactive | inactive | inactive | 
N#Cc1cc(NC(=O)Nc2nnc(-c3ccncc3)s2)ccc1-c1cn[nH]c1 | inactive | inactive | inactive | 
COc1ccc(S(=O)(=O)Nc2cccnc2Nc2ccc(O)cc2)cc1 | inactive | inactive | inactive | 
CCCCCCCCCCCCc1ccc(S(=O)(=O)Nc2nncs2)cc1 | inactive | inactive | inactive | 
Cc1ccc(O)c(C(CCN(C(C)C)C(C)C)c2ccccc2)c1 (stereo not given) | inactive | inactive | inactive | 
COc1ccc2c(c1OC)C(=O)OC2[C@H]1c2c(cc3c(c2OC)OCO3)CCN1C (stereo not given in full) | inactive | inactive | inactive | 
Cn1cc(C[C@@H](N)C(=O)O)c2ccccc21 |  | inactive | inactive | -7.72% [at 8.44 µM]
CCc1nc(-c2cccc(C)c2)c(-c2ccnc(NC(=O)c3ccccc3)c2)s1 | inactive | inactive | inactive | 
Cc1cc(Nc2ncc3c(n2)N(C)C(=O)N(c2cc(NC(=O)c4cccc(C(F)(F)F)c4)ccc2C)C3)n(C)n1 | 0.234 µM (active) | inactive | inactive | 
CC(Cc1ccc(O)c(O)c1)(NN)C(=O)O (stereo not given) | inactive | inactive | inactive | 
Cc1cnc(Nc2ccc(CN3CCOCC3)cc2)nc1Nc1cccc(S(=O)(=O)NC(C)(C)C)c1 | 2.94 µM (active) | inactive | inactive | 
